High-throughput results: PubChem BioAssay, The Scripps Research Institute Molecular Screening Center
Compounds with a hit are over-represented: about 1.8% of the library has one in this group of screens.
PME-1 inh: PME-1 inhibitors via competitive probe labeling, primary screen, biochemical, fluorescence polarization, FP-Rh probe, HTS. Protein phosphatase methylesterase 1 (Homo sapiens), Q9Y570. actives 0.53% (n = 320,000). recombinant PME-1. inhibition, % at 5.9 µM;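 active = inhibition above the campaign mean of all compounds plus 3 SD, cut at about 26% in these data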;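 also: competitive labeling of PME-1 active site by serine hydrolase directed probe; inhibitors block probe labeling so polarization falls and inhibition rises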
LYPLA1 counter: LYPLA1 inhibitors, primary screen, counter-screen for PME1 inhibitor project, biochemical, fluorescence polarization, FP-Rh probe ABPP | actives 0.16% (n = 320,000) | Acyl-protein thioesterase 1 (Homo sapiens), O75608 | recombinant LYPLA1 | AID 2174, 2009 | inhibition, % at 5.9 µM;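 active = inhibition above the mean of all tested compounds plus 3 SD, set per campaign, cut at about 14% in these data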;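 also: inhibitors block serine hydrolase probe labeling of LYPLA1 so polarization falls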
Target sequence (O75608 whole entry, looked up): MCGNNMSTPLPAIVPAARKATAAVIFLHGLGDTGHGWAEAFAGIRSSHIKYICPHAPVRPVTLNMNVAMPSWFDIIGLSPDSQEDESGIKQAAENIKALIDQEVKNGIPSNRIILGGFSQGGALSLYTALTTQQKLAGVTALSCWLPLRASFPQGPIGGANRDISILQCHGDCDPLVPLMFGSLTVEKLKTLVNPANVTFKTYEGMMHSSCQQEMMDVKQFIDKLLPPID
Fam108B inh: mouse Fam108B serine hydrolase inhibitors, primary screen, counter-screen for RBBP9 inhibitor project, biochemical, fluorescence polarization. recombinant Fam108B, FP-Rh probe fluorescence polarization. inhibition, % at 9.51 µM. actives 0.33% (n = 300,000). AID 1947, 2009;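 active = inhibition above the screen mean inhibition plus 3 SD, computed separately per campaign, cut at about 18% in these data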;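 also: inhibitors lower polarization as less probe binds the enzyme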
LYPLA2 inh: LYPLA2 inhibitors, primary screen, counter-screen for PME1 inhibitor project, biochemical, fluorescence polarization, FP-Rh probe ABPP. actives 0.38% (n = 320,000). recombinant LYPLA2. Acyl-protein thioesterase 2 (Homo sapiens), O95372. inhibition, % at 5.9 µM;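 active = inhibition above the screen-wide mean plus 3 SD, limit set per campaign, cut at about 26% in these data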
Target sequence (O95372 whole entry, looked up): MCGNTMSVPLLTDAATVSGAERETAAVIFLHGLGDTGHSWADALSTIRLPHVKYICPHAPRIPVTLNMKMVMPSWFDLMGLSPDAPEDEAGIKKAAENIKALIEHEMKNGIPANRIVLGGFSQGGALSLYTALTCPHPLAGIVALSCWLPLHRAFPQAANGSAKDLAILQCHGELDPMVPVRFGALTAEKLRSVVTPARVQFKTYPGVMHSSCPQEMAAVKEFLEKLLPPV
PAD4 FP inh: human PAD4 inhibitors, primary screen, biochemical, fluorescence polarization, 1536-well format; Protein-arginine deiminase type-4 (Homo sapiens), Q9UM07; recombinant PAD4, RCA probe fluorescence polarization; inhibition, % at 6.36 µM; actives 0.41% (n = 330,000);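 active = percent inhibition above a cutoff equal to the mean of all tested compounds plus 3 SD, cut at about 15% in these data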
GSTO1 counter: inhibitors of recombinant GSTO1, primary screen, counter-screen for RBBP9 inhibitor project, biochemical, fluorescence polarization | AID 1974, 2009 | Glutathione S-transferase omega-1 (Homo sapiens), P78417 | inhibition, % at 5.96 µM | actives 1.1% (n = 300,000) | activity-based probe fluorescence polarization;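 active = inhibition above the campaign mean inhibition plus 3 SD, cut at about 35% in these data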
LYPLA1 conf: LYPLA1 inhibitors, retest, confirmation, counter-screen for PME1 inhibitor project, biochemical, fluorescence polarization, FP-Rh probe ABPP. shares compounds with LYPLA1 counter. inhibition, % at 5.9 µM. actives 69% (n = 480). recombinant LYPLA1;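 active = mean inhibition across replicates above the hit cutoff set in the primary screen, cut at about 15% in these data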;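 also: loss of FP-Rh probe labeling of LYPLA1 seen as lower polarization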
Each line names hits and unclear results; the compound was inactive in the other large screens (follow-up assays come after a bar, where shown).

O=P1(Nn2cnnc2)C=C(c2ccccc2)OC(c2ccccc2)=C1	LYPLA1 counter 16.7 | LYPLA1 conf inactive
COc1cc(N=C2C(=O)N3c4c(cccc42)C(C)=CC3(C)C)cc(OC)c1	none
CCCNC(=O)c1onc(CSc2ccc(Cl)cc2)c1C(=O)NC(C)C	none
O=C1/C(=C/c2cccc([N+](=O)[O-])c2)Oc2cc(O)ccc21	LYPLA1 counter 16.9 | LYPLA1 conf 14.6
O=C1c2ccccc2-c2onc3c(N4CCN(CCO)CC4)cc(N4CCN(C(=O)c5ccco5)CC4)c1c23	LYPLA1 counter 16.6, GSTO1 counter 36.8 | LYPLA1 conf inactive
COc1ccc(/C=C2/SC(=S)N(CCCC(=O)Nc3ccccc3C(=O)O)C2=O)cc1	LYPLA1 counter 20.4 | LYPLA1 conf 19.4
COc1ccccc1/C=C/C=N/N1CCN(Cc2ccccc2)CC1	LYPLA1 counter 18.7 | LYPLA1 conf inactive
Cc1ccc2c(c1)C1C[N+](C)(CC(=O)Nc3ccccc3Cl)CCC1N2C(=O)c1ccccc1Cl (stereo not drawn)	none (no result: PME-1 inh, LYPLA1 counter, Fam108B inh, LYPLA2 inh, GSTO1 counter)
CC(=O)NCC(c1cccs1)S(=O)(=O)c1ccc(F)cc1 (stereo not drawn)	none
CCOC(=O)c1cnc(SCC(=O)Nc2ccc(N3CCOCC3)c(Cl)c2)nc1N	LYPLA1 counter 15.9 | LYPLA1 conf 25.8
Cn1ncc(Cl)c1C(=O)Nc1sc2c(c1C(N)=O)CCC2	LYPLA1 counter 29.1 | LYPLA1 conf inactive
COC(=O)N/N=C/c1cn(Cc2ccccc2F)c2ccccc12	none
CCOC(=O)c1ccc(Oc2c(C)oc3c(CN4CCN(C)CC4)c(O)ccc3c2=O)cc1	LYPLA1 counter 16.8 | LYPLA1 conf 16.6
OCCN(CCO)c1ccc(C(c2ccccc2Cl)c2ccc(N(CCO)CCO)cc2Cl)c(Cl)c1	LYPLA1 counter 14.9 | LYPLA1 conf 16.6
COc1cc(/C=C/C(=O)O)cc(S(=O)(=O)Nc2ccccc2Cl)c1OC	none
CC(=O)N1CCN(C(=O)COc2ccc(N(C)S(=O)(=O)c3cccs3)cc2)CC1	LYPLA1 counter 23.8 | LYPLA1 conf inactive
COc1ccc(C(CNC(=O)c2ccc(NS(=O)(=O)c3ccc4c(c3)OCCO4)cc2)N(C)C)cc1 (stereo not drawn)	none
O=C(COc1ccc(Cl)cc1)N1CCN(c2ccc([N+](=O)[O-])c(N3CCCCC3)c2)CC1	LYPLA1 counter 66.4 | LYPLA1 conf 79.4
Cc1nc(S/C(=C/c2ccc(-c3ccc(Cl)cc3)o2)C(=O)O)n[nH]1	LYPLA1 counter 20.2 | LYPLA1 conf 19.0
CCOc1cc(CN2CCCC(C(=O)c3cccc(C(F)(F)F)c3)C2)ccc1O (stereo not drawn)	LYPLA1 counter 35.0 | LYPLA1 conf 42.4
CCOC(=O)C1CCN(S(=O)(=O)c2ccc3c(c2)CC(C)N3C(=O)C2CCC2)CC1 (stereo not drawn)	LYPLA1 counter 16.0 | LYPLA1 conf 23.6
Cc1cc(O)c(-c2n[nH]c3c2C(c2cccc(O)c2)N(Cc2cccnc2)C3=O)cc1Cl (stereo not drawn)	none
COc1ccc(C(=O)COC(=O)c2ccc3c(c2)OCO3)c(OC)c1	none (no result: Fam108B inh, GSTO1 counter)
O=C(O)c1ccc(Oc2cc(Oc3ccc(C(=O)O)cc3)cc([N+](=O)[O-])c2)cc1	none
COc1cccc(C2Nc3c(F)cc(Br)cc3C3C=CCC32)c1OC (stereo not drawn)	none
Cc1cc(C)c(S(=O)(=O)NCc2ccccn2)c(C)c1	none
CC1CCC2C(C1)OS(=O)(=O)NC2(C)C (stereo not drawn)	none
O=C(/C=C/c1ccc([N+](=O)[O-])s1)N1CCCC1	none
O=C(c1ccc(-c2ccccc2)c(F)c1)C1CCCN(C(=O)c2cncs2)C1 (stereo not drawn)	LYPLA1 counter 31.7 | LYPLA1 conf 51.6
CC1Cc2cc(S(=O)(=O)N3CCCCC3)ccc2N1C(=O)C1CCC1 (stereo not drawn)	LYPLA1 counter 19.0 | LYPLA1 conf 23.8
CS(=O)(=O)c1ccc(Cl)c(NC(=O)CN2C(=O)C3CCCCC3C2=O)c1 (stereo not drawn)	none
COCCCC1CCN(C(=O)CCc2nnc(CCCCc3ccccc3)o2)CC1	LYPLA1 counter 17.1 | LYPLA1 conf 16.6
